# Hit rate of the full screen: of about 360,000 compounds, about 350 (0.097%) were called active. Cut-off read from the data, not from the text of the source: active = inhibition above about 16% (passing the limit was not always enough); inconclusive = no clear call, values can overlap the other calls; inactive = below that. Only a selection was taken, and actives are over-represented in it overall.
# System: UDP-N-acetylbacillosamine N-acetyltransferase PglD (Campylobacter jejuni)
# Assay: C. jejuni PglD acetyltransferase inhibitors, primary screen, biochemical, DTNB colorimetric, single point (AID 602405)
# Settings: purified PglD enzyme, DTNB colorimetric CoA detection; at 12.5 µM; active compounds read high
row,Structure (SMILES),inhibition
1,COC(=O)[C@H]1[C@H](CO)[C@H]2Cn3c(ccc(-c4ccccc4F)c3=O)[C@@H]1N2C(=O)C1CCC1,-2.57% (inactive)
2,O=C(O)[C@H]1[C@H](CO)[C@H]2Cn3c(cccc3=O)[C@@H]1N2C(=O)c1ccccc1,3.27% (inactive)
3,O=C(Cc1ccncc1)N1CCCCN2[C@@H](CO)[C@H](c3ccc(-c4ccncc4)cc3)[C@@H]2C1,18.4% (active)
4,C[C@H](CO)N1C[C@H](C)[C@H](CN(C)C(=O)Oc2ccc3ccccc3c2)OCc2cnnn2CCCC1=O,-0.0925% (inactive)
5,CC(=CCOc1ccc2ccc(=O)oc2c1)C1=CC(=O)C(C)(C)O1,2.27% (inactive)
6,COc1ccc(-c2ccc([C@H]3[C@H](CO)N4CCCCN(C(=O)Cc5ccncc5)C[C@@H]34)cc2)cc1,2.61% (inactive)
7,COC(=O)[C@H]1[C@H](CO)[C@H]2Cn3c(cccc3=O)[C@H]2N1CC1CC1,3.33% (inactive)
8,c1ccc2sc(C3CCCNC3)nc2c1 (stereo not given),3.32% (inactive)
9,c1ccc2sc(N3CCNCC3)nc2c1,53.7% (active)
10,C/C=C/c1ccc([C@H]2[C@H](CO)N3CCCCN(C(=O)Cc4ccncc4)C[C@@H]23)cc1,4.91% (inactive)

# Reference: PubChem BioAssay AID602405 (Broad Institute, 2012)
